These compounds were tested on murine 3T3 fibroblasts (assay: primary screen, percent viability or growth; higher = less effect of the substance).
Method: Similarly, for measuring the cytotoxicity concentration (CC50) for 3T3 fibroblast cells, cultures were incubated with drugs for 72 hours and developed using Alamar Blue (Alamar Biosciences Inc, Sacramento, CA) as previously described.

Going from `CC[C@@]1(O)C(=O)OCc2c1cc1n(c2=O)Cc2cc3ccccc3nc2-1` to `CC(C)c1ccc2c(c1O)CC[C@H]1C3=C(CC[C@]21C)C(=O)OC3`, the “Mammalian (3T3) cell % growth at 10 uM” value falls from 94.3% to 83.1%.

Going from `CC1=C(O)C(=O)C=C2C1=CC=C1[C@@]2(C)CC[C@@]2(C)[C@@H]3C[C@](C)(C(=O)O)CC[C@]3(C)CC[C@]12C` to `Cc1c(O)c(O)cc2c1CC=C1[C@@]2(C)CC[C@@]2(C)[C@@H]3C[C@](C)(C(=O)O)CC[C@]3(C)CC[C@]12C`, the “Mammalian (3T3) cell % growth at 10 uM” value falls from 1% to 0.1%.

First: O=C1C=C2C=C[C@@H]3C[C@@]2(O1)[C@H]1CCCCN31
Second: C[C@@H]1CC[C@H]2[C@@H](C)C(=O)O[C@@H]3O[C@@]4(C)CC[C@@H]1[C@]32OO4
The “Mammalian (3T3) cell % growth at 10 uM” value of the first is lower: 75% for the first, 77.6% for the second.

In the case of `COc1ccc(C[C@H]2NC[C@H](O)[C@H]2OC(C)=O)cc1`, the “Mammalian (3T3) cell % growth at 10 uM” value is reported as 10.3%.
